Here are results for 30 compounds from PubChem BioAssay (NCATS).

Results filed as inconclusive are left out. Where a call stands in place of a potency, no number is given. A number with no mark means an inactive call. Calls of active or inactive are those of the source. Calls follow the shape of the dose curve; as a rule, active = well fitted cell-killing curve with a large enough effect; inconclusive = small, poorly fitted or top-dose-only effect, or effect the other way; inactive = flat fitted curve, though single readings scatter.
Potency is read from the fitted curve at half-maximal effect.

The test has as its system Tov112D. Description: Primary qHTS to identify gynecologic anti-cancer compounds using libraries of approved drugs and bioactive compounds (AID 1345084). Also: nearly all actives have a fitted effect of over 55% in size. The conditions noted are these: Gynecologic cancer cell panel viability, ATPlite luminescence, 48 h; series mostly up to 57.5 µM. Summed up: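 Luminescence from the ATPlite ATP-monitoring reagent indicates viable cell number; lower signal means cytotoxicity. Cells received compound 16 h after seeding and were exposed for 48 h across five concentrations.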
Turning to `Cn1cc(-c2ccc(S(=O)(=O)n3ccc(/C=C/C(=O)Nc4ccccc4N)c3)cc2)cn1`, the Potency was 4.47 µM (active).

For `CCn1c(-c2nonc2N)nc2c(C#CC(C)(C)O)ncc(OCC3CCCNC3)c21` (stereo not given), the Potency result was “inactive”.

Take `N#Cc1cc(CN2CCC(Nc3ncnc4sc(Cl)cc34)CC2)ccc1F`: the Potency result was “inactive”.

On to `Oc1cccc(C2NC(=S)Nc3cccc(F)c32)c1` (stereo not given), for which the Potency is 10 µM (active).

With `C[C@H](Nc1ncnc2nc[nH]c12)c1cc2cccc(Cl)c2c(=O)n1-c1ccccc1`, the Potency result was “inactive”.

As to `COc1ccc(CCCN2CCC(COC(c3ccccc3)c3ccccc3)CC2)cc1`, the Potency entry is “inactive”.

As for `CC1(C)CC[C@]2(C(=O)O)CC[C@]3(C)C(=CCC4[C@@]5(C)C[C@@H](O)[C@H](O)C(CO)(CO)C5CC[C@]43C)C2[C@@H]1O` (stereo not given in full), the Potency was 7.94 µM (active).

Take `NC(=O)c1cnc(N[C@@H]2CCCC[C@H]2N)nc1Nc1cccc(-n2nccn2)c1`: the Potency entry is “inactive”.

Regarding `Cc1cc(C(C)Nc2ccccc2C(=O)O)c2nc(N3CCOCC3)cc(=O)n2c1` (stereo not given), the Potency entry is “inactive”.

As for `CCCC(CCC)C(=O)Nc1ccn([C@@H]2O[C@H](CO)[C@@H](O)C2(F)F)c(=O)n1`, the Potency is 10 µM (active).

As to `C=C(C=O)[C@]1(O)C[C@@]2(C)C(=CC1=O)C=C[C@H](OC(=O)/C=C/C=C/[C@H](C)CC)[C@@H]2C`, the Potency result was “inactive”.

Take `C=C1C(=O)OC2/C=C(\C)CC3C=C(CC/C=C(\C)CCC12)C(=O)O3` (stereo not given): the Potency result is “inactive”.

With `N#C/C(=C1\Nc2ccccc2S1)c1ccnc(NCCc2cccnc2)n1`, the Potency result was “inactive”.

`Cc1nc2ccc(CN(C)c3ccc(C(=O)NC(CCC(=O)O)C(=O)O)s3)cc2c(=O)[nH]1` (stereo not given): the Potency is 0.282 µM (active).

`O=C(Nc1ccc(N2C(=O)[C@@H]3[C@H](C2=O)[C@@H]2C=C[C@H]3C2)c(Cl)c1)c1ccccn1`: the Potency result was “inactive”.

Regarding `CN1CCN(c2ccc(OC(F)(F)F)c(Nc3ncc4c(n3)-c3c(c(C(N)=O)nn3CCO)CC4)c2)CC1`, the Potency is 0.316 µM (active).

For `COc1cc2nc(N3CCN(C(=O)c4ccco4)C4CCCCC43)nc(N)c2cc1OC` (stereo not given), the Potency entry is “inactive”.

For `Cc1ccc(NC(=O)C(C)C)cc1C1CCN(Cc2ccc(Oc3ccc(F)c(F)c3)cc2)CC1`, the Potency result was “inactive”.

With `CC(=O)O[C@@]12CO[C@@H]1C[C@H](O)[C@@]1(C)C(=O)[C@H](O)C3=C(C)[C@@H](OC(=O)[C@H](O)[C@@H](NC(=O)OC(C)(C)C)c4ccccc4)C[C@@](O)([C@@H](OC(=O)c4ccccc4)C12)C3(C)C` (stereo not given in full), the Potency result is “inactive”.

Turning to `Cc1cc(-c2cnc(N)c3c(-c4ccc5scnc5c4)csc23)n(C)n1`, the Potency result is “inactive”.

On to `C/C=C(/C)C(=O)O[C@H]1[C@H](OC(=O)/C(C)=C\C)[C@@]23C(CC1(C)C)[C@]1(CCC4[C@@]5(C)CC[C@H](O[C@@H]6O[C@H](C(=O)O)[C@@H](O)[C@H](O[C@@H]7O[C@H](CO)[C@H](O)[C@H](O)[C@H]7O[C@@H]7O[C@@H](C)[C@H](O)[C@@H](O)[C@H]7O[C@@H]7OC[C@@H](O)[C@H](O)[C@H]7O)[C@H]6O[C@@H]6O[C@H](CO)[C@H](O)[C@H](O)[C@H]6O)C(C)(C)C5CC[C@@]4(C)[C@]1(C)C[C@H]2O)O[C@H]3O` (stereo not given in full), for which the activity change, negative = cytotoxicity is -22.5% [at 6.55 µM].

Take `COC1=CC(=O)C[C@@H](C)[C@@]12Oc1c(Cl)c(OC)cc(OC)c1C2=O`: the Potency is 0.1 µM (active).

Take `CN1CCN(C2CCN(C(=O)Nc3cc(Oc4ccc(NC(=O)C5(C(=O)Nc6ccc(F)cc6)CC5)c(F)c4)ccn3)CC2)CC1`: the Potency result is “inactive”.

Turning to `C=C1C(=O)O[C@@H]2C[C@]3(C)[C@@H](CCC(C)O)[C@@H]3C[C@H]12` (stereo not given in full), the Potency entry was “inactive”.

Turning to `Cn1ncc(Cl)c1-c1cc(C(=O)NC(CN)Cc2ccc(F)c(F)c2)oc1Cl` (stereo not given), the Potency result was “inactive”.

Consider `Cc1[nH]c(/C=C2\C(=O)Nc3cc(-c4ccccc4)ccc32)c(C)c1CCC(=O)O`, for which the Potency result was “inactive”.

`COc1cc2ncc(-c3ccccc3)nc2cc1OC`: the Potency entry was “inactive”.

`COc1cc(Br)c(S(=O)(=O)Nc2ccc(Cl)c(O[C@@H]3CCN(C)C3)c2)cc1OC`: the Potency result was “inactive”.

Turning to `C/C=C(\C)C(=O)O[C@H]1C=C(CO)C(=O)[C@H](OC(C)=O)[C@H]1C(C)C`, the Potency result was “inactive”.

Turning to `C/C(=N\N=C(N)N)c1cc(NC(=O)CCCCCCCCC(=O)Nc2cc(/C(C)=N/N=C(N)N)cc(/C(C)=N/N=C(N)N)c2)cc(/C(C)=N/N=C(N)N)c1`, the Potency result was “inactive”.
